Screening results: PubChem, National Center for Advancing Translational Sciences (NCATS)
The list is not random: actives were taken first. Their share in the collection is about 0.99%.
SARS PLpro yeast = blocks SARS-CoV papain-like protease in a yeast assay | S. cerevisiae expressing SARS-CoV PLpro, growth rescue | Potency, µM (highest dose often 32.9 µM), without a hit: at the top dose activity, positive = growth rescue, most hits filed as activators | actives 0.19% (n = 330,000); calls by dose curve; note: 0% is about no effect; nearly all actives have a fitted effect of over 55% in size
NS1 function inh = inhibitors of influenza NS1 protein function | Potency, µM (doses to about 46.1 µM), without a hit: at the highest dose activity, positive = more growth | actives 0.4% (n = 270,000); calls by dose curve; note: actives are rising curves; nearly all actives have a fitted effect of over 50% in size
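Growth recovery, yeast-based: influenza A NS1 expressed in S. cerevisiae causes slow growth, and suppressors are detected by OD600. The parent strain without NS1 is used as positive control.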
AMA1 RON2 block = disrupts binding of P. falciparum AMA1 to RON2. AlphaScreen AMA1-biotinylated RON2 peptide binding. Potency, µM (titrated, usually from 58.2 µM), without a hit: at the highest dose activity change, negative = inhibition, actives largely listed as inhibitors. actives 0.2% (n = 360,000);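 note: 0% = vehicle wells and -100% = peptide control; nearly all actives have a fitted effect of over 45% in size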
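AMA1 (3D7) with his tag at 25 nM final met compounds first, then biotinylated RON2 peptide at 25 nM; detection used donor plus acceptor beads, 10 µg/mL apiece, read by AlphaScreen after 30 min at room temperature.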
AmpC no deterg = blocks E. coli AmpC beta-lactamase in detergent-free assay. AmpC nitrocefin hydrolysis, absorbance 480 nm, 0.0001% Triton. Potency, µM (titrated, usually from 57.1 µM), for the others: at the top dose activity change, negative = inhibition, hits mostly inhibitors. actives 0.52% (n = 330,000). AID 485341;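 note: plate controls were no compound for no effect and no enzyme for full effect; nearly all actives have a fitted effect of over 20% in size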
Target sequence (P00811 whole entry, looked up): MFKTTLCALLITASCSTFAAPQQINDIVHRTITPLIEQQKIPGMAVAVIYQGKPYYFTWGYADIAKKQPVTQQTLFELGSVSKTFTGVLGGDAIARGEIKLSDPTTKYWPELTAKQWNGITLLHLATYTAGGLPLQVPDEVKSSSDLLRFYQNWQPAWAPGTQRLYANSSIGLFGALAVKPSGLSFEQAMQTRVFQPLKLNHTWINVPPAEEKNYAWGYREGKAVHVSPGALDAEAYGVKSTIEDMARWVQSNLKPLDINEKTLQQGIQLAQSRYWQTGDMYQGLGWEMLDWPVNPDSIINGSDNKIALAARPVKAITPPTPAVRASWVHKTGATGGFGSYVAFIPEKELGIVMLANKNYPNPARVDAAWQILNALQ
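20 mM phosphate pH 7.0 + 0.01% (detergent screen) or 0.0001% Triton X-100; 5.3 nM AmpC reagent; cpd preinc 15 min RT; nitrocefin (800 uM stock) to start; A480 q20 s × 4 min; Activity was normalised to no-enzyme and no-compound control wells.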
AmpC inh detg = AmpC beta-lactamase inhibition with detergent present; AmpC hydrolysis of nitrocefin, absorbance 480 nm, 0.01% Triton; Potency, µM (series often up to 114 µM), for inactives: at the highest dose activity change, negative = inhibition, actives largely listed as inhibitors; AID 485294; P00811; actives 0.041% (n = 370,000);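 note: 0% = no-compound wells and -100% = no-enzyme wells; nearly all actives have a fitted effect of over 25% in size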
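20 mM phosphate pH 7.0 + 0.01% (detergent screen) or 0.0001% Triton X-100; 5.3 nM AmpC reagent; cpd preinc 15 min RT; nitrocefin (800 uM stock) to start; A480 q20 s × 4 min; Activity was normalised to no-enzyme and no-compound control wells.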
The depositor's hits bear a star. Unless noted, calls come from the whole dose curve; as a rule, active = well fitted curve in the direction sought with a large enough effect; inconclusive = small, poorly fitted or top-dose-only effect, or another doubt; inactive = no such curve, though single readings can be large; an effect the other way counts as inactive or inconclusive. Potency is the fitted concentration of half-maximal effect.

For CCOC(=O)/C=C1\Nc2ccccc2SC1=O the results were SARS PLpro yeast 1%, NS1 function inh -6%, AMA1 RON2 block 15%, AmpC no deterg 20µM* and AmpC inh detg -10%.
Cc1ccc(-n2nc(C)c3c2OC(N)=C(C#N)C3c2ccco2)cc1 (stereo not given) was read as SARS PLpro yeast -1%, NS1 function inh inconclusive, AMA1 RON2 block inconclusive, AmpC no deterg -24% and AmpC inh detg -8%.
For CCOC(=O)c1c(C)oc2ccc(N(C(=O)Oc3ccccc3)S(=O)(=O)c3ccc(CC)cc3)cc12 the results were AmpC inh detg 13%.
FC(F)(F)c1ccc(Cl)c(-n2c(-c3cc(-c4ccco4)[nH]n3)n[nH]c2=S)c1 was read as SARS PLpro yeast 2%, NS1 function inh 16%, AMA1 RON2 block 84%, AmpC no deterg 4µM* and AmpC inh detg 3%.
For C/C(=N\NC(=O)c1cccnc1)c1ccc(C)c([N+](=O)[O-])c1 the results were SARS PLpro yeast 1%, AMA1 RON2 block 7%, AmpC no deterg 0% and AmpC inh detg 4%.
Screening CCCCNc1c([N+](=O)[O-])cc(C)cc1[N+](=O)[O-] returned SARS PLpro yeast 1%, NS1 function inh 19%, AMA1 RON2 block 19µM*, AmpC no deterg -22% and AmpC inh detg -14%.
For O=C(Nc1ccc(C(=O)OCc2cc(=O)n3nc(C4CC4)sc3n2)cc1)c1cccc(F)c1 the results were AmpC inh detg 9%.
`CCCCC(c1nnnn1CS(=O)(=O)c1ccc(C)cc1)N1CCN(c2ccccc2)CC1` (stereo not given) gave SARS PLpro yeast -14%, NS1 function inh 7.1µM*, AMA1 RON2 block -9%, AmpC no deterg -23% and AmpC inh detg 0%.
Screening CCN(CC)c1ccc(NC(=O)c2ccc3c(c2)c(C)c(C)n3C)cc1 returned SARS PLpro yeast -8%, AMA1 RON2 block 7.9µM*, AmpC no deterg -27% and AmpC inh detg 4%.
Screening N#CC1(C#N)CC(C=O)=C(N)C1(C#N)CC(=O)C12CC3CC(CC(C3)C1)C2 (stereo not given) returned SARS PLpro yeast -10%, NS1 function inh -11%, AMA1 RON2 block 27%, AmpC no deterg 16µM* and AmpC inh detg -10%.
`CN(C)c1ccc(N=Nc2ccccc2C(=O)OCC(=O)NC2CCCC2)cc1` gave SARS PLpro yeast -54%, NS1 function inh -12%, AMA1 RON2 block 7.9µM*, AmpC no deterg 34% and AmpC inh detg -4%.
For Cc1ccc(-n2c(C)cc(/C=C3\SC(=O)NC3=O)c2C)cc1 the results were SARS PLpro yeast -4%, NS1 function inh -3%, AMA1 RON2 block 0%, AmpC no deterg -38% and AmpC inh detg 2%.
`CCCCCn1c(C(Cc2ccccc2)NC(=O)COC)nc2ccccc21` (stereo not given) gave SARS PLpro yeast 3%, NS1 function inh -30%, AMA1 RON2 block 39%, AmpC no deterg 1.3µM* and AmpC inh detg inconclusive.
For COc1ccc(OC)c(N2C(=O)/C(=C/c3ccco3)C(=O)NC2=S)c1 the results were SARS PLpro yeast 0%, NS1 function inh 10%, AMA1 RON2 block inconclusive, AmpC no deterg 18µM* and AmpC inh detg 50µM*.
For COC(=O)CSc1nc2nc(C)cc(C)n2n1 the results were SARS PLpro yeast 10%, NS1 function inh inconclusive, AMA1 RON2 block 6% and AmpC inh detg -10%.
`Cc1cc(C)cc(N2CC(c3nc(-c4ccccc4C)no3)CC2=O)c1` (stereo not given) gave AmpC inh detg 5%.
For CCN(CC)S(=O)(=O)c1ccc(O)c(NC(=O)c2ccc(N3CCOCC3)c([N+](=O)[O-])c2)c1 the results were SARS PLpro yeast 3%, NS1 function inh 25%, AMA1 RON2 block 4%, AmpC no deterg 20µM* and AmpC inh detg 1%.
Screening O=C(NNC(=O)c1cc2ccccc2cc1O)Nc1ccc(F)cc1F returned SARS PLpro yeast 4%, NS1 function inh 14%, AMA1 RON2 block 29%, AmpC no deterg 13µM* and AmpC inh detg 2%.
Screening CCOc1ccccc1NC(=O)Cn1c(=O)n(CCC(=O)NCc2ccc3c(c2)OCO3)c(=O)c2ccccc21 returned AmpC inh detg 14%.
COc1ccc(NC(=O)CC2C(=O)N(c3ccc(F)cc3)C(=O)N2Cc2cccnc2)cc1 (stereo not given) was read as AmpC inh detg 18%.
